Experimental data taken from PubChem BioAssay AID372 (MTDP, 2006).
In all, about 100,000 compounds went through this assay and about 770 (0.77%) were called active. The sample holds actives, similar compounds and a random draw of the others, so the mix is not that of the screen. No stated cut-off is given here; in the data, active means inhibition above about 50%; inactive means the rest.

The compounds below were run against Gag-Pol polyprotein (Human immunodeficiency virus type 1 group M subtype B (isolate HXB2)) (UniProt P04585) (assay: RNase H inhibition, HIV 1 Gag Pol polyprotein, FRET biochemical assay, screening (AID 372)). Settings: HIV-1 RT RNase H, FRET RNA/DNA substrate fluorescence; at 10 µM; stronger effect = higher value.
For `O=C(Nc1ccc(Cl)cc1)O/N=C\c1ccc(Br)cc1`, the inhibition was 29% (inactive).
In the case of `CC1=C(C(=O)OCCc2ccccc2)C(c2ccccc2Br)C2=C(CC(c3ccccc3)CC2=O)N1` (centres undefined), the inhibition is reported as 26% (inactive).
With `O=C(c1nn2c(C(F)(F)F)cc(-c3cccs3)nc2c1Br)N1CCOCC1` the inhibition was 0% (inactive).
In the case of `CC(C)c1ccc(/C=C2/C(=O)NN(c3ccccc3)C2=O)cc1`, the inhibition is reported as 4% (inactive).
`C=C(C)c1cccc(C(C)(C)NC(=O)NCc2ccccn2)c1` was tested, and the inhibition was 0% (inactive).
`O=C(/C=C/c1ccc(-c2ccccc2[N+](=O)[O-])o1)Nc1ccc(-c2nc3cc(Cl)ccc3o2)cc1` was tested, and the inhibition was 53% (active).
In the case of `Cc1ccc(C(=O)NNC(=S)NC(C)(C)C)cc1`, the inhibition is reported as 6% (inactive).
In the case of `O=C(NC(=S)Nc1ccc(O)c(-c2nc3ccccc3o2)c1)c1ccc(F)cc1`, the inhibition is reported as 56% (active).
For `COc1ccc(CNC(=O)c2ccc(Cl)c(Cl)c2)cc1`, the inhibition was 8% (inactive).
With `COc1cc(/C=N/N2C(=O)C3C4C=CC(CC4)C3C2=O)cc(I)c1O` (centres undefined) the inhibition was 0% (inactive).
For `Cc1nc2ccccc2n1C(=O)c1ccc([N+](=O)[O-])cc1`, the inhibition was 0% (inactive).
In the case of `CCOC(=O)CNC(=O)c1ccc([N+](=O)[O-])cc1`, the inhibition is reported as 4% (inactive).
`COc1ccc2c(c1OC)C(=O)OC2Nc1cccc([N+](=O)[O-])c1` (centres undefined) was tested, and the inhibition was 1% (inactive).
With `CCOC(=O)c1ccc(-c2ccc(/C=N/O)o2)cc1` the inhibition was 0% (inactive).
`O=C(/C=C/c1ccc(-c2ccccc2Br)o1)c1ccc(Cl)cc1` was tested, and the inhibition was 13% (inactive).
`CC(Nc1cc(N2CCN(C)CC2)ccc1[N+](=O)[O-])c1ccc(Br)cc1` (centres undefined) was tested, and the inhibition was 9% (inactive).
With `Cc1cc(NC(=O)c2ccc(-c3ccc(Cl)cc3)o2)ccc1NC(=O)c1ccco1` the inhibition was 11% (inactive).
In the case of `O=C(/C=C/c1ccc(-c2cc(Cl)ccc2Cl)o1)c1ccc(F)cc1`, the inhibition is reported as 52% (active).
For `O=C(O)C1Nc2c(I)cccc2C2C=CCC12` (centres undefined), the inhibition was 30% (inactive).
`COc1cc(C(=O)Nc2ccc(/C=C/C(=O)c3ccccc3)cc2)cc(OC)c1OC` was tested, and the inhibition was 63% (active).
With `COc1ccc(CCN2C(=O)/C(=C\c3cccc4ccccc34)SC2=S)cc1OC` the inhibition was 9% (inactive).
With `COc1ccc(CN2CCN(C(=O)c3cccs3)CC2)c(OC)c1` the inhibition was 5% (inactive).
`Cc1ccnc(NC(=O)c2cc(-c3ccc(C)c(C)c3)nc3ccccc23)c1` was tested, and the inhibition was 4% (inactive).
`Cc1ccc(N(CC(=O)NC2CCCC2)S(=O)(=O)c2ccc(F)cc2)cc1` was tested, and the inhibition was 5% (inactive).
`CCc1nc(NC(=O)NS(=O)(=O)c2ccccc2C(=O)OC)nc(OC)n1` was tested, and the inhibition was 6% (inactive).
`NC(=O)c1c(/N=C/c2cc(Cl)cc(Cl)c2O)sc2c1CCCC2` was tested, and the inhibition was 11% (inactive).
In the case of `O=C(NC(=S)Nc1ccc2oc(-c3cc(Cl)ccc3Cl)nc2c1)c1cccc(F)c1`, the inhibition is reported as 18% (inactive).
For `COc1ccc2oc(=O)c(-c3csc(Nc4ccccc4)n3)cc2c1`, the inhibition was 17% (inactive).
In the case of `N#C/C(=C/c1cccc(Cl)c1)C(=O)Nc1cccc(Br)c1`, the inhibition is reported as 12% (inactive).
For `Cc1cccc(NC(=O)/C(=C/c2ccc(Br)cc2)NC(=O)c2ccccc2)c1`, the inhibition was 51% (active).
`CCCCCCCC(=O)NNC(=O)c1cccs1` was tested, and the inhibition was 0% (inactive).
In the case of `O=C(COc1ccc(/C=N/NS(=O)(=O)c2ccccc2)cc1)Nc1ccc(F)cc1`, the inhibition is reported as 4% (inactive).
`Oc1[nH]c2ccc(Br)cc2c1N=Nc1ccccn1` was tested, and the inhibition was 2% (inactive).
For `O=c1[nH]c(-c2cccc(O)c2)nc2sc3c(c12)CCCC3`, the inhibition was 22% (inactive).
With `Cc1c(N2C(=O)/C(=C/c3cccc([N+](=O)[O-])c3)SC2=S)c(=O)n(-c2ccccc2)n1C` the inhibition was 13% (inactive).
In the case of `O=C(CSc1nc2ccccc2s1)NNC(=O)NC1CCCCC1`, the inhibition is reported as 0% (inactive).
In the case of `Fc1cccc(-c2n[nH]c(=S)n2-c2ccccc2)c1`, the inhibition is reported as 5% (inactive).
For `COc1ccc(OC)c(/C=C/C(=O)c2c(-c3ccccc3)c3cc(Cl)ccc3[nH]c2=O)c1`, the inhibition was 50% (active).
`Clc1ccc(Nc2nc(Oc3ccccc3)nc(N3CCOCC3)n2)cc1` was tested, and the inhibition was 15% (inactive).
`O=C(O)Cn1cc(/C=C2\C(=O)NC(=S)N(c3ccccc3F)C2=O)c2ccccc21` was tested, and the inhibition was 55% (active).
In the case of `N#Cc1cnn(-c2ccc3ccccc3c2)c1N`, the inhibition is reported as 5% (inactive).
`COc1cc(/C=C2/SC(N)=NC2=O)ccc1OCc1ccccc1[N+](=O)[O-]` was tested, and the inhibition was 39% (inactive).
In the case of `O=C1C=CC(=O)N1c1ccc(-c2cc(-c3ccccc3)nc(-c3ccc(N4C(=O)C=CC4=O)cc3)n2)cc1`, the inhibition is reported as 54% (active).
With `O=C(O)c1cc(-c2ccc(C=C3C(=O)c4ccccc4C3=O)o2)ccc1O` the inhibition was 11% (inactive).
With `COc1cc(/C=N\NC(=O)C2COc3cc4ccccc4cc3O2)ccc1OCc1ccccc1` (centres undefined) the inhibition was 14% (inactive).
With `Cc1ccc(N(Cc2ccc(C(=O)N/N=C/c3ccc(OC4CSC4)cc3)cc2)S(C)(=O)=O)cc1C` the inhibition was 56% (active).
`CCOC(=O)C1=C(C)N=c2s/c(=C\c3cc(Br)c(OC)c(OC)c3)c(=O)n2C1c1ccc(OC)c(OC)c1` (centres undefined) was tested, and the inhibition was 18% (inactive).
For `CCCC(=O)Nc1ccc(N2CCOCC2)c(Cl)c1`, the inhibition was 0% (inactive).
With `O=C(/C=C/c1ccco1)Nc1ccc2nn(-c3ccc(Cl)cc3)nc2c1` the inhibition was 50% (active).
With `CCN1C(=O)c2cccc3c(NC(=O)c4cc([N+](=O)[O-])ccc4Cl)ccc1c23` the inhibition was 5% (inactive).
For `Clc1cccc(-c2ccc(/C=N/Nc3nc4ccccc4s3)o2)c1`, the inhibition was 4% (inactive).
`COc1ccc(OCC(=O)N/N=C\c2cc(O)c(O)c(Br)c2)c(Br)c1` was tested, and the inhibition was 64% (active).
With `Cc1ccccc1N1C(=O)C2C3c4ccccc4C(C)(c4ccccc43)C2C1=O` (centres undefined) the inhibition was 0% (inactive).
In the case of `CC1CC(N(C(=O)c2ccc(Cl)cc2)c2ccccc2)c2ccccc2N1` (centres undefined), the inhibition is reported as 10% (inactive).
In the case of `Brc1ccc(CN2CCN(c3ncccn3)CC2)s1`, the inhibition is reported as 1% (inactive).
With `O=C(O)c1c(Br)c(Br)c(Br)c(Br)c1C(=O)NCCC1=CCCCC1` the inhibition was 0% (inactive).
`CCOC(=O)C1=C(C)N=c2s/c(=C\c3ccc(OCc4cccc5ccccc45)c(OCC)c3)c(=O)n2C1c1ccc(OC)c(OC)c1` (centres undefined) was tested, and the inhibition was 0% (inactive).
With `CCOc1cc(C=O)cc(Br)c1OCc1ccc([N+](=O)[O-])cc1` the inhibition was 28% (inactive).
With `O=C(COc1ccc(Br)cc1Cl)Nc1cc(Cl)ccc1Cl` the inhibition was 8% (inactive).
`Cc1cccc(NC(=O)C(=O)NNC(=O)c2ccccc2C)c1` was tested, and the inhibition was 4% (inactive).
For `CCOc1ccc(NC(=O)CSc2nc3ccccc3s2)cc1`, the inhibition was 10% (inactive).
With `Cc1cc2c(c(=O)o1)C(c1cccs1)C(C#N)=C(N)O2` (centres undefined) the inhibition was 4% (inactive).
For `COc1ccc(C(=O)NC(=S)Nc2ccc(-c3nc4ccccc4o3)cc2)cc1Br`, the inhibition was 20% (inactive).
In the case of `O=C(NCCc1ccccc1)/C(=C/c1ccco1)c1ccccc1`, the inhibition is reported as 2% (inactive).
In the case of `COC(=O)c1ccc(N2C(=O)C3C(C2=O)C2(c4ccccc4)C(=O)C3(c3ccccc3)C(c3ccc(OC)cc3)=C2c2ccc(OC)cc2)cc1` (centres undefined), the inhibition is reported as 57% (active).
`O=C(Nc1ccc(F)cc1F)c1cccc(I)c1` was tested, and the inhibition was 4% (inactive).
In the case of `O=S(=O)(Nc1ccccc1C(F)(F)F)c1ccccc1`, the inhibition is reported as 4% (inactive).
With `N#Cc1c(-c2ccco2)c2c([nH]c1=S)CCCC2` the inhibition was 63% (active).
For `Cc1ccc2oc(-c3cccc(NC(=O)c4cccc([N+](=O)[O-])c4)c3)nc2c1`, the inhibition was 0% (inactive).
